Data on 33 molecules can be found in PubChem BioAssay (Tox21).

“And” between values parts separate entries of the source, which are not always exact repeats. Equal entries are not always repeated. Results filed as inconclusive are left out. Where a call stands in place of a potency, no number is given. Some structures have more than one record in an assay (separate samples or runs), and their calls can disagree. The source made the active and inactive calls. The call rests on the fitted dose curve; in most records, active means well fitted curve in the direction sought with a large enough effect in the repeat runs; inconclusive means weak or mixed curves; inactive means no such curve, though single readings can be large; an effect the other way counts as inactive or inconclusive.
Potency means the concentration at half of the fitted maximal effect.

The first assay can be described thus: A CellTox Green Cytotoxicity Assay to monitor cytotoxicity in HEK293 cells - 8 hour (AID 1224884). Further: nearly all actives have a fitted effect of over 35% in size. The conditions noted are these: CellTox Green fluorescence; series mostly up to 76.8 µM. In outline: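 Dead-cell fluorescence measured kinetically: asymmetric cyanine dye, HEK293, 600 cells/well, 5 h settle, 23 nL cpd/DMSO, 37 C, reads 0–40 h every 8 h.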
On to `CC(C)=CC1C(C(=O)OCc2cccc(Oc3ccccc3)c2)C1(C)C` (stereo unspecified), for which the Potency result was “inactive”.

In the case of `CN(C)c1ccccc1`, the Potency result is “inactive”.

As for `Cc1ccc([N+](=O)[O-])cc1`, the Potency result is “inactive”.

Regarding `CNC(=O)CSP(=S)(OC)OC`, the Potency entry is “inactive”.

`CCCCCCCCCc1ccc(O)cc1`: the Potency result is “inactive”.

`CS(=O)(=O)NC(=O)c1cc(Oc2ccc(C(F)(F)F)cc2Cl)ccc1[N+](=O)[O-]`: the Potency entry was “inactive”.

For the molecule `NC(=O)CN1CCCC1=O`, the Potency entry was “inactive”.

Regarding `CC1(C)C(C(=O)OC(C#N)c2cccc(Oc3ccccc3)c2)C1(C)C` (stereo unspecified), the Potency entry is “inactive”.

On to `OCCOCCO`, for which the Potency result was “inactive”.

Turning to `O=C(O)c1nn(Cc2ccc(Cl)cc2Cl)c2ccccc12`, the Potency result is “inactive”.

For the molecule `O=C1CCCO1`, the Potency entry is “inactive”.

Turning to `CCOP(=S)(OCC)SCn1c(=O)oc2cc(Cl)ccc21`, the Potency entry was “inactive”.

With `CCCCOC(=O)COC(=O)c1ccccc1C(=O)OCCCC`, the Potency result is “inactive”.

For `Nc1ccc2ccccc2c1`, the Potency result is “inactive”.

In the case of `Cn1c(-c2ccccc2)cc(-c2ccccc2)[n+]1C`, the Potency entry is “inactive”.

`CCOP(=O)(OCC)OCC`: the Potency result was “inactive”.

As to `CC(C)(c1ccccc1)c1ccc(O)cc1`, the Potency was 8.64 µM (active) and 49 µM (active).

For the molecule `N#Cc1nn(-c2c(Cl)cc(C(F)(F)F)cc2Cl)c(N)c1S(=O)C(F)(F)F` (stereo unspecified), the Potency result is “inactive”.

In the case of `COc1ccc(CO)cc1`, the Potency entry is “inactive”.

On to `CC(C)=CC1C(C(=O)OCN2C(=O)C3=C(CCCC3)C2=O)C1(C)C` (stereo unspecified), for which the Potency entry was “inactive”.

As to `COP(=S)(OC)Oc1ccc(S(=O)(=O)N(C)C)cc1`, the Potency entry is “inactive”.

Consider `C[C@]12CC[C@H]3[C@@H](CCC4=CC(=O)CC[C@@H]43)[C@@H]1CC[C@@H]2O`, for which the Potency result was “inactive”.

For the molecule `O=[N+]([O-])c1ccc(Cl)c([N+](=O)[O-])c1`, the Potency result is “inactive”.

In the case of `CCC(=O)Nc1ccc(Cl)c(Cl)c1`, the Potency result was “inactive”.

On to `Oc1ccc(Cl)cc1Cl`, for which the Potency entry was “inactive”.

A further assay can be described thus: qHTS RealTime-Glo MT Cell Viability Assay in HepG2 cells - 16 hour (AID 1224885). Further: nearly all actives have a fitted effect of over 50% in size. Particulars: RealTime-Glo luminescence; series mostly up to 76.8 µM. In outline:
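qHTS, HepG2, 600 cells/well, RealTime-Glo (NanoLuc + prosubstrate) added with cells; 5 h preincubation; DMSO compound addition; 37 C; luminescence at 0/8/16/24/32/40 h.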
A general note: Quantitative high-throughput screening tests each substance at several concentrations.
For the molecule `CNC(=O)Oc1cccc2c1OC(C)(C)C2`, the Potency entry is “inactive”.

Consider `CN(C)c1ccccc1`, for which the Potency entry was “inactive”.

In the case of `CSc1nc(NC(C)C)nc(NC(C)C)n1`, the Potency result is “inactive”.

For `CNC(=O)CSP(=S)(OC)OC`, the Potency entry was “inactive”.

Turning to `CCCCCCCCCc1ccc(O)cc1`, the Potency entry is “inactive”.

As for `C[N+](C)(C)CC(=O)O`, the Potency result was “inactive”.

Consider `Oc1ccc(Cl)cc1Cc1ccccc1`, for which the Potency was 49.6 µM (active) and inactive.

On to `NC(=O)CN1CCCC1=O`, for which the Potency result was “inactive”.

Consider `CC1(C)C(C(=O)OC(C#N)c2cccc(Oc3ccccc3)c2)C1(C)C` (stereo unspecified), for which the Potency entry is “inactive”.

For `O=P(OCCCl)(OCCCl)OCCCl`, the Potency entry is “inactive”.

For the molecule `O=C(O)c1nn(Cc2ccc(Cl)cc2Cl)c2ccccc12`, the Potency entry was “inactive”.

Turning to `C[C@]12CCC(=O)C=C1CC[C@@H]1[C@@H]2CC[C@@]2(C)[C@H]1CC[C@]2(C)O`, the Potency result is “inactive”.

With `CC(C)(c1ccccc1)c1ccc(O)cc1`, the Potency entry is “inactive”.

For `N#Cc1nn(-c2c(Cl)cc(C(F)(F)F)cc2Cl)c(N)c1S(=O)C(F)(F)F` (stereo unspecified), the Potency result is “inactive”.

In the case of `COc1ccc(CO)cc1`, the Potency entry was “inactive”.

`ClCc1ccccn1`: the Potency entry is “inactive”.

In the case of `COP(=S)(OC)Oc1ccc(S(=O)(=O)N(C)C)cc1`, the Potency result was “inactive”.

As to `N#CCCCCC#N`, the Potency entry is “inactive”.

For `C[C@]12CC[C@H]3[C@@H](CCC4=CC(=O)CC[C@@H]43)[C@@H]1CC[C@@H]2O`, the Potency result is “inactive”.

Turning to `O=[N+]([O-])c1ccc(Cl)c([N+](=O)[O-])c1`, the Potency was 39.5 µM (active) and 17.4 µM (active).

Consider `CCC(=O)Nc1ccc(Cl)c(Cl)c1`, for which the Potency entry was “inactive”.
